Binding signal data for two sequences are collected here from paper PMC7862700, “An all-to-all approach to the identification of sequence-specific readers for epigenetic DNA modifications on cytosine”.

Common to all, as to assay: DAPPL (digital affinity profiling via proximity ligation, sequencing); 10 mM Tris-HCl pH 7.5, 50 mM NaCl, 1 mM DTT, 4% glycerol, room temperature, 30 min; GST-TFs on glutathione beads, 16-mer random dsDNA library, 0.1% formaldehyde crosslink after washing; high values mean tight binding
Common to all, as to conditions: protein: recombinant; tags: N-terminal GST; dsDNA, one strand shown

For one test, the target named is T1, ELK1 (Homo sapiens, UniProt P19419 1-428).
T1 sequence: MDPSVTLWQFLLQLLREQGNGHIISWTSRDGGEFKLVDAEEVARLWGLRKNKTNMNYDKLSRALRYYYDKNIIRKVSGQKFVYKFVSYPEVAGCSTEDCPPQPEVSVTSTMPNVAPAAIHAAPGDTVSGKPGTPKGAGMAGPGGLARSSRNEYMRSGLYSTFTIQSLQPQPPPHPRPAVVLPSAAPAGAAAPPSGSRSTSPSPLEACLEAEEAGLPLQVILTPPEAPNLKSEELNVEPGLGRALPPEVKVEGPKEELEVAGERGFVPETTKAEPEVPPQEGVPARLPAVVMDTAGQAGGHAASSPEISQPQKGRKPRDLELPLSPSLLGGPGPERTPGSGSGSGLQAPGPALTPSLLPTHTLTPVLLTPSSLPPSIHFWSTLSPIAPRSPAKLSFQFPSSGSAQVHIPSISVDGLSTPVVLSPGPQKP
The gist of the method:
(§1)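 GST fusions of human transcription factors were expressed in yeast and captured with glutathione beads. Once given DNA barcodes and pooled alongside a tag-only sample, they were incubated for 30 min at room temperature with 200 nmole of a random double-stranded 16-mer DNA library in Tris/NaCl/DTT/glycerol buffer, then washed, crosslinked (0.1% formaldehyde), proximity-ligated, PCR-amplified and sequenced on an Illumina NextSeq500. The binding signal of each hexamer is its read frequency for a factor divided by its frequency for the tag-only sample.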

Another test deals with T2, GABPA (Homo sapiens, UniProt Q06546 1-454).
T2 sequence: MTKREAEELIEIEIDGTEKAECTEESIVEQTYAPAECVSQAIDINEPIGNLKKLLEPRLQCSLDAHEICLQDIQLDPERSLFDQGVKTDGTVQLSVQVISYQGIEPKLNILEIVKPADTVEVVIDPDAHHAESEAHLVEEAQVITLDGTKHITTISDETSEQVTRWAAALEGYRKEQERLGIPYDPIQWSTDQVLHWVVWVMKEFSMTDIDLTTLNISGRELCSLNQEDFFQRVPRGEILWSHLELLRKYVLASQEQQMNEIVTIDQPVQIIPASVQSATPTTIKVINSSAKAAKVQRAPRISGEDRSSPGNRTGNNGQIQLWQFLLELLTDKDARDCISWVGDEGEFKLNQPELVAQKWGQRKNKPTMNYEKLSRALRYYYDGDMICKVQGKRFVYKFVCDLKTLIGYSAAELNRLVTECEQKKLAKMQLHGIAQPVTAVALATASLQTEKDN
Put shortly: as §1

Another test addresses T3, ERG (Homo sapiens, UniProt P11308 1-479).
T3 sequence: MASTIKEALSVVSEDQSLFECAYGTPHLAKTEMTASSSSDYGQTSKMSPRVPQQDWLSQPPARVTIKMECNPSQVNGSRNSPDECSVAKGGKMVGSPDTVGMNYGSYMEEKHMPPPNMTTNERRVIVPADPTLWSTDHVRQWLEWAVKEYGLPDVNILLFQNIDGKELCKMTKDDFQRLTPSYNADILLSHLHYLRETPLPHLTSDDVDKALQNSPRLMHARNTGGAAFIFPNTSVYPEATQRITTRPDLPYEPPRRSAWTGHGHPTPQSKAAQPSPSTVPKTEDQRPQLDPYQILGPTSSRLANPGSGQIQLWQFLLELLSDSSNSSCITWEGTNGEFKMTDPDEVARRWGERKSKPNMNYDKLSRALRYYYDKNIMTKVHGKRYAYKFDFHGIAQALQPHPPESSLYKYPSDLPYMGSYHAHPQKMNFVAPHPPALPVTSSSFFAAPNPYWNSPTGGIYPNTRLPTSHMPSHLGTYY
Put shortly:
as §1

A further test deals with ELF1 (Homo sapiens, UniProt P32519 1-619). Put shortly:
as §1

Another test has as its target SPI1 (Homo sapiens, UniProt P17947 1-270). Put shortly:
as §1

Another test addresses ETV5 (Homo sapiens, UniProt P41161 1-510). The gist of the method: as §1
A further test concerns the target ELF4 (Homo sapiens, UniProt Q99607 1-663). The gist of the method: as §1
A further test addresses T4, ELF3 (Homo sapiens, UniProt P78545 1-371).
T4 sequence: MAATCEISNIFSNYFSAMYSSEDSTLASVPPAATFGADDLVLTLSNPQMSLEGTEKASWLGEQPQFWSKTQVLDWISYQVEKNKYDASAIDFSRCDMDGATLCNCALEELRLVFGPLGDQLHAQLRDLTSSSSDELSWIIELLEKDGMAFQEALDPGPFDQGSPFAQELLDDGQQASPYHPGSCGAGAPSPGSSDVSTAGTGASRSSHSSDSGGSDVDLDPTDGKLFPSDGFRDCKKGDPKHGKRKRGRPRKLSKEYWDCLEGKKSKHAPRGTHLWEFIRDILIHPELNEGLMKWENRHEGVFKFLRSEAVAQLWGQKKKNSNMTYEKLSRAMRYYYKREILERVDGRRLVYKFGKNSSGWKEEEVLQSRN
The gist of the method: as §1

For a further test, the target named is T5, ERF (Homo sapiens, UniProt P50548 1-548).
T5 sequence: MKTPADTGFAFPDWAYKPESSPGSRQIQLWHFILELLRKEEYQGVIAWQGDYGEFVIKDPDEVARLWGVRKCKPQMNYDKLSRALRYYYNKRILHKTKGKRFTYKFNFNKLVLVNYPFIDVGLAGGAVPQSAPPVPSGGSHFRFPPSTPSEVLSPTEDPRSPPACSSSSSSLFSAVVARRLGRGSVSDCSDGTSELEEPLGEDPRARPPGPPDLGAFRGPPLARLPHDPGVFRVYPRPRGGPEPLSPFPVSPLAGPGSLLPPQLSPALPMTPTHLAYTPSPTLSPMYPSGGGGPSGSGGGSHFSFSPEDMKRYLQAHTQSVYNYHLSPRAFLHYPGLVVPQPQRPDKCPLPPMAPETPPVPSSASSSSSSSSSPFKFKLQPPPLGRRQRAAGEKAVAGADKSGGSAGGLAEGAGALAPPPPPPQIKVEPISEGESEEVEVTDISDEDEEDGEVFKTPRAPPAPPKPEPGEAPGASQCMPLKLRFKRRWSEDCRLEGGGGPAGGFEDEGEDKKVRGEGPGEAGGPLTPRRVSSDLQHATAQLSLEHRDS
The gist of the method:
as §1

The next test has as its target T6, ETV3L (Homo sapiens, UniProt Q6ZN32 1-361).
T6 sequence: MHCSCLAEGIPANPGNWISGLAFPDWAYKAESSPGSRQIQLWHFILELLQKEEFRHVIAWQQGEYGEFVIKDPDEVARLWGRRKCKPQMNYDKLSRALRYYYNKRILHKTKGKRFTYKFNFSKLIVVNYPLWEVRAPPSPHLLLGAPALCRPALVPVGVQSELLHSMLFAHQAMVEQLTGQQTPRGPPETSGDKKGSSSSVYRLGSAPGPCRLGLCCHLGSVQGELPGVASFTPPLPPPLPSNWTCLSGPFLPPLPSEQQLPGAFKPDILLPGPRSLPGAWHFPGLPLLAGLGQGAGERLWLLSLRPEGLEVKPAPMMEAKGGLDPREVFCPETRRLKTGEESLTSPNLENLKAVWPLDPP
Put shortly: as §1

Another test deals with T7, ETS2 (Homo sapiens, UniProt P15036 1-469).
T7 sequence: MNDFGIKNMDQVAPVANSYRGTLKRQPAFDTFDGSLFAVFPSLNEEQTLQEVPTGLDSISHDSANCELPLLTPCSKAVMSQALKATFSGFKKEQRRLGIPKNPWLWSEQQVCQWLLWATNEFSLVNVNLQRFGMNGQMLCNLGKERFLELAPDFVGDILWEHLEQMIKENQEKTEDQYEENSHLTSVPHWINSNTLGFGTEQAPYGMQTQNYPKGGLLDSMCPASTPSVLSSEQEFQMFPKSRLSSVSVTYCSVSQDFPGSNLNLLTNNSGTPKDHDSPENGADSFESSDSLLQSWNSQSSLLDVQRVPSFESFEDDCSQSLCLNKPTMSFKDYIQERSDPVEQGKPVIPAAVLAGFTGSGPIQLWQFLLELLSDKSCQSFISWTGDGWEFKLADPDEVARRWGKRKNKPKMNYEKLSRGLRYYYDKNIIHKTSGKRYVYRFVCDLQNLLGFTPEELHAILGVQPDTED
The gist of the method:
as §1

For a further test, the target named is T8, ETV3 (Homo sapiens, UniProt P41162-2 1-143).
T8 sequence: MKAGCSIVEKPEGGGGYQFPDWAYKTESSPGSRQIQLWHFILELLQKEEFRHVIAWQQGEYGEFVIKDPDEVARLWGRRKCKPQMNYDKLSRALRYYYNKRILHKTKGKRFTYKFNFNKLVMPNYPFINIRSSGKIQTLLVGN
Put shortly: as §1

In another test the target is T9, ELK4 (Homo sapiens, UniProt P28324-2 1-405).
T9 sequence: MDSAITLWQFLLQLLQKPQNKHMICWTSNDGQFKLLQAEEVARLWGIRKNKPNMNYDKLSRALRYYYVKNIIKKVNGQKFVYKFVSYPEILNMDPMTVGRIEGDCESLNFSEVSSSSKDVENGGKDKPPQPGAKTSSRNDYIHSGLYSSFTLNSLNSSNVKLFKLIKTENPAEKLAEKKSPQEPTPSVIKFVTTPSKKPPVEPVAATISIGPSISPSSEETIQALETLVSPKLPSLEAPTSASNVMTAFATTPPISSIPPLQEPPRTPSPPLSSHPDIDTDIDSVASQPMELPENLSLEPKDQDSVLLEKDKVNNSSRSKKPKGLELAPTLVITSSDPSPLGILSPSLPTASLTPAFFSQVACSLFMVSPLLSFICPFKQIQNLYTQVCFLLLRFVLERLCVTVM
The gist of the method: as §1

In another test the target is T10, ETV2 (Homo sapiens, UniProt O00321 1-342).
T10 sequence: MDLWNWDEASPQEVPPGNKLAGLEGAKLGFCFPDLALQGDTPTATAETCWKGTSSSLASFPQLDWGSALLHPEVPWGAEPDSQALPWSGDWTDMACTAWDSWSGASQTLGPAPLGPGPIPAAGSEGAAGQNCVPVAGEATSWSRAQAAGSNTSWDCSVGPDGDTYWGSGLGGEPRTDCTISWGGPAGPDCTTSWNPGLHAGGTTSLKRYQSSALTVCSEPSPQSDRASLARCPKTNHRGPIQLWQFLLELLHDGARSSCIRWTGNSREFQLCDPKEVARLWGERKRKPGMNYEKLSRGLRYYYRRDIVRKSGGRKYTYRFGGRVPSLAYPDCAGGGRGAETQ
The gist of the method: as §1

The next test deals with ETV1 (Homo sapiens, UniProt P50549 1-477). Put shortly:
as §1

Sequence of ELF1 (P32519 whole entry): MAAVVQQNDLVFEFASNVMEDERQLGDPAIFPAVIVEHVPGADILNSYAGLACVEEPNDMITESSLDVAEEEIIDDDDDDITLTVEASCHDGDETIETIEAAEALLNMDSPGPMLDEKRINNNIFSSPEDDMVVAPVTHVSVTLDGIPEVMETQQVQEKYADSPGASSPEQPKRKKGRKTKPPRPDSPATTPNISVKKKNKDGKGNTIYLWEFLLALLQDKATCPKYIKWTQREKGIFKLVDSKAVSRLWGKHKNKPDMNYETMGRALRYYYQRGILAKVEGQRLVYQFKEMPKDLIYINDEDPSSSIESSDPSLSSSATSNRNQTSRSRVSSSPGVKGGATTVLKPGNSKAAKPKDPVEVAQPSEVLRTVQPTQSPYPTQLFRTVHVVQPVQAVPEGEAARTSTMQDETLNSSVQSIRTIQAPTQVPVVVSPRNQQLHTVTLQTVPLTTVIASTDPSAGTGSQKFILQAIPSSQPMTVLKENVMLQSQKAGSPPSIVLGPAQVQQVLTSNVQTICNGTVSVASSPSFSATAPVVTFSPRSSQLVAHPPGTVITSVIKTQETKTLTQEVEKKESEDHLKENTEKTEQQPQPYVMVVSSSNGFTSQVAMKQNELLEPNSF
Sequence of ETV5 (P41161 whole entry): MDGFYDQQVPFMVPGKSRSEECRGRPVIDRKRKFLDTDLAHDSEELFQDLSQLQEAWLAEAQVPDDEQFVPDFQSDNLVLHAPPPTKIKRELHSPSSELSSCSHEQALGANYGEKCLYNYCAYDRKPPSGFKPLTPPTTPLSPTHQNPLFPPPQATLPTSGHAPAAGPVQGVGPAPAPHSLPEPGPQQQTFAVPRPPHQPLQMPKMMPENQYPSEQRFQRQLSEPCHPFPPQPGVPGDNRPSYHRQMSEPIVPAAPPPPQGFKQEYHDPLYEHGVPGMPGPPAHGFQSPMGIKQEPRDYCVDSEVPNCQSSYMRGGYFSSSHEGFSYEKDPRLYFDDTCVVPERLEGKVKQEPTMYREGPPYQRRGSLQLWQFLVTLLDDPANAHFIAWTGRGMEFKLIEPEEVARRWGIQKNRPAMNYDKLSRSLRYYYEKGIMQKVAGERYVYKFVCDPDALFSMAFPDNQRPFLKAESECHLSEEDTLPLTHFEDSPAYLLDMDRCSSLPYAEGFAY
Sequence of ELF4 (Q99607 whole entry): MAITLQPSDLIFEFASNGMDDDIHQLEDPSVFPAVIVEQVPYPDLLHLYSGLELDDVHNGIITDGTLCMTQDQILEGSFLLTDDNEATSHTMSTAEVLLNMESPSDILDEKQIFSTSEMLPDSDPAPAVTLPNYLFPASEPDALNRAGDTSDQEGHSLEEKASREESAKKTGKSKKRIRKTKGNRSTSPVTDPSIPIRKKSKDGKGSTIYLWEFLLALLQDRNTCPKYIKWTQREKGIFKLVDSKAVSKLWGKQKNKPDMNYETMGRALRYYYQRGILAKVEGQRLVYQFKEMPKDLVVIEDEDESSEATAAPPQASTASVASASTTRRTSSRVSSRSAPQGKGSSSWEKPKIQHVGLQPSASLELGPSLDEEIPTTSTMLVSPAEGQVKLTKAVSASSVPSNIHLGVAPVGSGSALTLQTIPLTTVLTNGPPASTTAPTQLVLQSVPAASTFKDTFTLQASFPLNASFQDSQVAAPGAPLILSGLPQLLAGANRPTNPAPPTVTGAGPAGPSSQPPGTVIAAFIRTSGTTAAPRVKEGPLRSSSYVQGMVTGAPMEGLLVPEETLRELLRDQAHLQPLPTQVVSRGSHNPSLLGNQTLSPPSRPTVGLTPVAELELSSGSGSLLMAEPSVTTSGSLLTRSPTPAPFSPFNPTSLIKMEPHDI
Sequence of ETV1 (P50549 whole entry): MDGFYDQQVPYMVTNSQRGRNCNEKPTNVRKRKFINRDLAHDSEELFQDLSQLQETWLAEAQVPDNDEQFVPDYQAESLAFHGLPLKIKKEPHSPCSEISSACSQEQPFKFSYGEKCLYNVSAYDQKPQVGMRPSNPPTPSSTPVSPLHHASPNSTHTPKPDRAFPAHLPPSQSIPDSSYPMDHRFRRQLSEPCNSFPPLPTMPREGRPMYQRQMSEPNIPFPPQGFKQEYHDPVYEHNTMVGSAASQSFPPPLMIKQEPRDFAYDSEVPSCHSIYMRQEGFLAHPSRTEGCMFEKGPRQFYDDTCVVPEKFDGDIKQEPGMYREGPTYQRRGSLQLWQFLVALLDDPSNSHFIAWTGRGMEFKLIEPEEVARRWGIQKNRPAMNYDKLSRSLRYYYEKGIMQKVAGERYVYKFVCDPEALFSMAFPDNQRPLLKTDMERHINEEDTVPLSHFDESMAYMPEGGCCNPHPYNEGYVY

Take CCCAAG: the binding signal with ELK1 was 1.07 fold enrichment (6-mer frequency, TF over GST control); with GABPA, 1.07 fold enrichment (6-mer frequency, TF over GST control); with ERG, 1.04 fold enrichment (6-mer frequency, TF over GST control); with ELF1 it was 1.06 fold enrichment (6-mer frequency, TF over GST control); with SPI1, 1.03 fold enrichment (6-mer frequency, TF over GST control); with ETV5 it was 1.01 fold enrichment (6-mer frequency, TF over GST control). Besides, the binding signal is 1.03 fold enrichment (6-mer frequency, TF over GST control) with ELF4; 1.12 fold enrichment (6-mer frequency, TF over GST control) with ELF3; 1.06 fold enrichment (6-mer frequency, TF over GST control) with ERF; 1.01 fold enrichment (6-mer frequency, TF over GST control) with ETV3L; 1 fold enrichment (6-mer frequency, TF over GST control) with ETS2; 1.03 fold enrichment (6-mer frequency, TF over GST control) with ETV3.

Turning to ACGGTA, the binding signal was 1.03 fold enrichment (6-mer frequency, TF over GST control) with ELK1; 1.01 fold enrichment (6-mer frequency, TF over GST control) with ELF1; 1.04 fold enrichment (6-mer frequency, TF over GST control) with ETV5; 1.02 fold enrichment (6-mer frequency, TF over GST control) with ELK4; 1.03 fold enrichment (6-mer frequency, TF over GST control) in the test with ETV2; 1.01 fold enrichment (6-mer frequency, TF over GST control) with ETV1. In addition, in the test with ERF, the binding signal is 1.09 fold enrichment (6-mer frequency, TF over GST control).
